DT40 TDP1 CPT = qHTS for Inhibitors of human tyrosyl-DNA phosphodiesterase 1 (TDP1): qHTS in cells in presence of CPT; chicken DT40 Tdp1-/-;hTDP1 cells + 20 nM CPT, ATP luminescence, 48 h; Potency, µM (top dose mostly 46.2 µM), inactives show top-dose activity change, negative = growth inhibition, most hits filed as inhibitors; hit rate 12% among 420,000; also: potency is read from the fitted curve at half-maximal effect; nearly all actives have a fitted effect of over 55% in size
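Chicken DT40 Tdp1-/- cells complemented with human TDP1, 400 cells/well, exposed to compounds plus 20 nM camptothecin for at least 48 h at 37 C; viability read as ATP content by CellTiter-Glo luminescence.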
HT1080-NT tox = qHTS for induction of synthetic lethality in tumor cells producing 2HG: qHTS for the HT-1080-NT fibrosarcoma cell line; HT-1080-NT fibrosarcoma viability, CellTiter-Glo ATP luminescence, 48 h; Potency, µM (doses to about 46.1 µM), for inactives: top-dose activity, negative = less viability, hits mostly cytotoxic; hit rate 1.6% among 360,000; AID 686970, 2013;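 also: NT is the 2HG producing partner of a matched IDH1 knockdown line; potency is read from the fitted curve at half-maximal effect; 0% = DMSO-treated cells and -100% = media-only wells without cells; nearly all actives have a fitted effect of over 55% in size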
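Read-out is CellTiter-Glo luminescence after 10 minutes at room temperature, following 48 hours' compound treatment of HT-1080-NT cells (750 cells/well, RPMI, 5% FBS, 37 degrees C).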
IL-1B inflam inh = qHTS for Inhibitors of Inflammasome Signaling: IL-1-beta AlphaLISA Primary Screen; hit rate 4.7% among 360,000; AID 743279, 2014; THP-1 LPS/ATP IL-1B secretion, AlphaLISA, 16 h; stronger effect = lower value; activity change, % at 57.5 µM; in the data active = activity change below about -50%; inconclusive = mostly about -30% to -49%
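Secreted IL-1B measured by AlphaLISA bead assay after 16 h compound exposure of THP-1 cells; compounds (final up to 57.5 uM) added 1 h before LPS (250 ng/mL) and ATP (1.25 mM) stimulation; lower signal means less secretion.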
HT1080 IDH1KD tx = qHTS for induction of synthetic lethality in tumor cells producing 2HG: qHTS for the HT-1080-IDH1KD cell line; HT-1080 IDH1 knockdown viability, ATP luminescence, 48 h; Potency, µM (series often up to 46.1 µM), for the others: at the highest dose activity, negative = toxicity, hits mostly cytotoxic; hit rate 2% among 360,000; AID 686971, 2013;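 also: potency is read from the fitted curve at half-maximal effect; 0% = DMSO wells and -100% = cell-free medium wells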
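Using the IDH1-knockdown HT-1080 line run in the same batch and compound series as the NT line, viability after 48 h at 37 °C was determined by CellTiter-Glo luminescence and expressed as % activity.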
DT40 TDP1 no CPT = qHTS for Inhibitors of human tyrosyl-DNA phosphodiesterase 1 (TDP1): qHTS in cells in absence of CPT; AID 686978, 2013; DT40 Tdp1-/- hTDP1 cells, no CPT, ATP luminescence, 48 h; hit rate 15% among 420,000; Potency, µM (top dose mostly 46.2 µM), inactives show at the top dose activity change, negative = growth inhibition, hits mostly inhibitors; also: potency is read from the fitted curve at half-maximal effect; nearly all actives have a fitted effect of over 55% in size
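Chicken DT40 Tdp1-/- cells complemented with human TDP1, screened without camptothecin (DMSO vehicle only), 400 cells/well. Compounds pin-transferred, cells incubated at 37 °C for at least 48 hr. Growth read as ATP-dependent luminescence (CellTiter-Glo, 30 min at RT).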
ELG1 DNA repair = qHTS screen for small molecules that inhibit ELG1-dependent DNA repair in human embryonic kidney (HEK293T) cells expressing luciferase-tagged ELG1; HEK293T ELG1-luciferase reporter, luminescence, 16 h; DNA damage induced by 5-fluorouridine; Potency, µM (titrated, usually from 46.1 µM), for inactives: top-dose activity change, negative = inhibition, usual class: inhibitors; hit rate 2.3% among 330,000; AID 504467, 2011; also: potency is read from the fitted curve at half-maximal effect; nearly all actives have a fitted effect of over 55% in size
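5-Fluorouridine DNA damage + compound/DMSO, 2,000 cells/well, 16 h, 37 °C/5% CO2. ONE-Glo, 30 min RT, luminescence. Readout = decrease in reporter signal.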
Starred values were filed as active, the others as inactive; ? = inconclusive; nt = no result given; [ ] = another dose, or the depositor's remark. In the library only some 19% were active in any assay of this set; here they are far more common. Unless noted, calls follow the shape of the dose curve; as a rule, active = well fitted curve in the direction sought with a large enough effect; inconclusive = small, poorly fitted or top-dose-only effect, or another doubt; inactive = no such curve, though single readings can be large; an effect the other way counts as inactive or inconclusive. Unless noted, % is scaled to controls: 0 for no effect and ±100 for the full control effect.

SMILES | DT40 TDP1 CPT | HT1080-NT tox | IL-1B inflam inh | HT1080 IDH1KD tx | DT40 TDP1 no CPT | ELG1 DNA repair
O=C(NC(=S)Nc1cccc(Cl)c1N1CCCCC1)c1ccc2c(c1)OCCO2 | 3.26µM* | 10.6% | -5.7 | 4.2% | ? | 3.0%
O=C(NC(=S)Nc1ccccc1Br)c1ccc2c(c1)OCO2 | 18.7% | 6.5% | 11.7 | 2.2% | 3.1% | ?
COc1cc(S(=O)(=O)NCc2cccnc2)c(OC)cc1Br | 5.5% | 5.0% | -1.5 | 7.4% | 9.3% | -0.9%
COc1cc(NC2c3ccccc3C(=O)N2Cc2ccccc2)cc(OC)c1OC (stereo unspecified) | ? | -10.6% | -5.7 | 2.8% | ? | -7.4%
COc1ccc2[nH]c3c(c2c1)CCN1C(=O)C(CC(=O)NCCC2=CCCCC2)C[C@H](C(=O)N2CCCCC2)[C@@]31C (stereo partly specified) | 23.1µM* | 2.3% | -52.0* | 11.2% | 18.4µM* | ?
COCCn1cnc2c1c(=O)n(Cc1ccc(C#N)cc1)c(=O)n2Cc1ccccc1 | -11.9% | -15.7% | -8.1 | -4.0% | -17.2% | -1.1%
C=CC[C@@H](CC(=O)N[C@@H](CO)Cc1ccccc1)C(=O)NC[C@@H](OC(=O)[C@@H](CC=C)CC(=O)OC(C)(C)C)c1ccccc1 | 20.6µM* | -1.8% | -9.9 | -5.9% | ? | 0.3%
CC(C)(C)c1ccc2c(c1)OC(C(=O)N/N=C\c1ccc[nH]1)CO2 (stereo unspecified) | ? | ? | -12.1 | 3.66µM* | ? | -7.2%
COC(=O)Cn1cc(C(=O)C(C)(C)C)c2ccccc21 | 1.7% | 7.4% | -73.5* | -0.1% | 1.5% | -4.3%
COc1ccccc1C/C(N)=N/OC(=O)c1ccc2c(c1)OCO2 | ? | ? | -1.6 | -7.5% | ? | 9.2%
CCc1nc2ccc(C(=O)NCC3CCCCC3)cn2c1N(C)Cc1nccs1 | 16.4µM* | -1.5% | -8.3 | 2.5% | 20.6µM* | nt
COc1ccc(CNC(=O)c2ccc3c(c2)nc2n3CCC(C)C2)c(OC)c1 (stereo unspecified) | 2.1% | nt | nt | nt | ? | nt
CC(=O)Nc1ccc(NC(=O)CCc2nc3sc4c(c3c(=O)[nH]2)CCCC4)cc1 | -18.0% | -14.2% | 2.3 | 0.6% | -1.1% | 3.7%
COc1ccc(CNCc2cccc(Oc3ccccc3)c2)cc1 | -12.9% | -22.0% | -79.9* | ? | ? | -22.6%
COc1ccc(NC(=O)CCc2nc(-c3ccc(C)cc3)no2)c(OC)c1 | ? | -1.7% | 23.9 | 7.9%[9.24 µM] | 18.4µM* | -0.3%
Cn1cc(S(=O)(=O)c2ccc(Cl)cc2)c(=O)c2cc(F)c(N3CCCC3)cc21 | 20.6µM* | nt | nt | nt | 16.4µM* | nt
CC1CN(S(=O)(=O)c2ccc(Cl)c(S(=O)(=O)N3CC(C)OC(C)C3)c2)CC(C)O1 (stereo unspecified) | ? | -0.2% | 20.6 | -1.2% | 14.6µM* | 1.6%
Cc1nnc(Nc2ccc3c(c2)OCO3)c2ccccc12 | -20.3% | 3.8% | 2.3 | 9.7% | -25.8% | ?
COc1ccccc1N1CCN(S(=O)(=O)c2c(C(=O)N3CCOCC3)c(C)n(C)c2C)CC1 | ? | 6.5% | -8.6 | 4.1% | ? | 17.7%
COc1ccc2c(c1)c1c(c(=O)n(-c3ccc(OC)c(OC)c3)c(=O)n1Cc1ccc(F)cc1)n2C | -3.1% | nt | nt | nt | -19.3% | nt
CN(Cc1nc2ccccc2c(=O)[nH]1)C(=O)c1cc(C2CC2)nn1-c1ccccc1 | 13µM* | -12.6% | 22.0 | -1.2% | ? | ?
CC(C)Oc1ccc(CNC(=O)Cn2c(-c3cccs3)cc3ccccc32)cc1 | 0.2% | nt | nt | nt | -22.2% | nt
CC(C)c1ccc2oc(=O)cc(CN3CCN(c4ccccc4)CC3)c2c1 | ? | 4.3% | 7.6 | 6.4% | ? | -27.1%
CCC(=O)c1ccc(OCC(O)CN2CCN(S(=O)(=O)N3CCCCC3)CC2)cc1 (stereo unspecified) | ? | 2.5% | -11.0 | 4.6% | ? | ?
O=C(CN1CCN(S(=O)(=O)c2ccc(Cl)cc2)CC1)NC1CC1 | -28.8% | 6.2% | 40.1 | 8.2% | 28.9% | 5.5%
SMILES | DT40 TDP1 CPT | HT1080-NT tox | IL-1B inflam inh | HT1080 IDH1KD tx | DT40 TDP1 no CPT | ELG1 DNA repair
CCCOc1c(Br)cc(/C=N/O)cc1OC | -25.9% | ? | -1.3 | ? | ? | nt
Cc1ccccc1C(=O)Nc1cccc(-c2nnc(SCC(=O)NCc3ccco3)n2C)c1 | -27.8% | nt | nt | nt | -28.4% | nt
Cc1oc2ncnc(N3CCCCC3)c2c1C(=O)NCC1CCN(Cc2ccccc2F)CC1 | -25.0% | nt | nt | nt | 2.2% | nt
CCOC(=O)C1=C(NC(=S)NC(=O)c2ccccc2)c2ccccc2CC1(C)CC (stereo unspecified) | -93.1% | -7.7% | -56.3* | ? | ? | -18.8%
COc1ccc(S(=O)(=O)Nc2cc3c4c(c2)CCC(=O)N4CCC3)cc1 | -24.2% | 0.5% | 25.4 | -2.3% | -18.5% | ?
COc1cc2nc(C3CCC3)nc(N3CCN(c4ccccn4)CC3)c2cc1OC | 9.2µM* | 8.2% | -99.5* | 0.6% | 9.2µM* | 10.3µM*
C#Cc1cccc(Nc2nc(NCc3ccccc3)nc3ccsc23)c1 | 9.2µM* | ? | 0.0 | ? | 10.3µM* | nt
NC(c1csc(Nc2ccc(C(=O)NCCO)cc2)n1)C1CCCCC1 (stereo unspecified) | 10.3µM* | -13.5% | -0.2 | -13.1% | 6.51µM* | nt
CCOC(=O)c1c(-c2ccc(-c3ccccc3)cc2)csc1NC(=O)c1cccc(N2C(=O)CCC2=O)c1 | 8.2µM* | 13.8% | 2.3 | 10.2% | 6.51µM* | 7.31µM*
